{
  "source": "PubChem BioAssay AID1974",
  "about": "(The Scripps Research Institute Molecular Screening Center, 2009)",
  "note": "About 3,200 (1.1%) of roughly 300,000 compounds were called active. This is one part of a sample in which actives are shown more often than they occur. Values without a mark were called inactive.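 Rule for the calls: active = inhibition above the campaign mean inhibition plus 3 SD (cut at about 35% in these data); inactive = the rest.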",
  "data": [
    {"target": "Glutathione S-transferase omega-1 (Homo sapiens) (UniProt P78417)", "sequence (P78417 whole entry, looked up)": "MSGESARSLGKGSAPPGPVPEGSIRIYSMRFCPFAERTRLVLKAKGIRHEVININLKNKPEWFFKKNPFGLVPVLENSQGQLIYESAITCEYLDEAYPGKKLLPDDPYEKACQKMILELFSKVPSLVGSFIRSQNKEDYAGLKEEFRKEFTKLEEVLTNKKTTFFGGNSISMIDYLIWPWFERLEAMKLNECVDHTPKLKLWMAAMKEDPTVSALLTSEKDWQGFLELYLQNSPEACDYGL", "experiment": "inhibitors of recombinant GSTO1, primary screen, counter-screen for RBBP9 inhibitor project, biochemical, fluorescence polarization (AID 1974);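 note: 0% = GSTO1-1 with DMSO and 100% = wells lacking GSTO1-1 enzyme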", "conditions": "recombinant GSTO1, activity-based probe fluorescence polarization; at 5.96 µM; hits give high values", "values": [
      {"smiles": "CN(C(=O)COC(=O)c1nc(Cl)ccc1Cl)C1CCS(=O)(=O)C1", "note": "(stereo not drawn)", "inhibition": "3.97%"},
      {"smiles": "COc1ccc(CC2c3cc(OC)c(OC)cc3CC[N+]2(C)CCC(=O)OCCCCCOC(=O)CC[N+]2(C)CCc3cc(OC)c(OC)cc3C2Cc2ccc(OC)c(OC)c2)cc1OC", "note": "(stereo not drawn)", "inhibition": "11.1%"},
      {"smiles": "S=c1[nH]nc(-c2ccc(Cl)cc2)n1CC1CCCO1", "note": "(stereo not drawn)", "inhibition": "6.47%"},
      {"smiles": "O=C(N/N=C/c1c(Cl)[nH]c2ccccc12)c1sc2ccccc2c1Cl", "inhibition": "-18.9%"},
      {"smiles": "CCC(C)NC(=O)C1c2ccccc2Oc2ccccc21", "note": "(stereo not drawn)", "inhibition": "2.29%"},
      {"smiles": "COCCNC(=O)Nc1ccc2nc(-c3ccco3)c(-c3ccco3)nc2c1", "inhibition": "69.1% (active)"},
      {"smiles": "NC(=O)CSc1nnc(NC(=O)c2ccc3ccccc3c2)s1", "inhibition": "-7.13%"},
      {"smiles": "CCCCCCSc1ccc([C@@H]2[C@@H]3C(=O)N(CC)C(=O)[C@@H]3[C@]3(C(=O)OC)CCCCN23)cc1OC", "inhibition": "-5.28%"},
      {"smiles": "COc1ccc2oc(C(=O)N(CC(C)C)C3CCS(=O)(=O)C3)c(C)c2c1", "note": "(stereo not drawn)", "inhibition": "-0.98%"},
      {"smiles": "O=C(Oc1ccc(-c2nnco2)cc1)c1ccc(F)c(S(=O)(=O)N2CCOCC2)c1", "inhibition": "3.94%"},
      {"smiles": "O=C(OCC1O[C@@H](OC(=O)c2cc(O)c(O)c(O)c2)[C@@H](OC(=O)c2cc(O)c(O)c(O)c2)[C@@H](OC(=O)c2cc(O)c(O)c(O)c2)[C@@H]1OC(=O)c1cc(O)c(O)c(O)c1)c1cc(O)c(O)c(O)c1", "note": "(stereo partly drawn)", "inhibition": "43.9% (active)"},
      {"smiles": "COc1ccc(N2CCN(C(=O)CCNC(=O)c3ccc(Br)cc3)CC2)cc1", "inhibition": "-8.57%"},
      {"smiles": "COC(=O)CCCC1=CC2=CC(=O)C(C)(OC(=O)c3cccs3)C(=O)C2=CN1CC(C)C", "note": "(stereo not drawn)", "inhibition": "19.4%"},
      {"smiles": "Cc1cc2nc3c(=O)n(Cc4ccccc4)c(=O)[nH]c3nc2cc1N", "inhibition": "44.9% (active)"},
      {"smiles": "CCOC(=O)N1CCN(C(=O)COc2ccc3oc4c(c3c2)CCCC4)CC1", "inhibition": "-0.52%"},
      {"smiles": "O=C1c2ccccc2C(=O)c2c1cccc2N1CCN(C/C=C/c2ccccc2)CC1", "inhibition": "1.48%"},
      {"smiles": "Cc1cc(O)c(Sc2ccccc2)c(=O)o1", "inhibition": "10.2%"},
      {"smiles": "COC(=O)c1ccc2ccccc2c1OC1OC(CO)C(O)C(O)C1NC(C)=O", "note": "(stereo not drawn)", "inhibition": "2.04%"},
      {"smiles": "COc1ccc(-c2cc(=O)c3c(O)cc(O[C@@H]4O[C@H](CO[C@@H]5O[C@@H](C)[C@H](O)[C@@H](O)[C@H]5O)[C@@H](O)[C@H](O)[C@H]4O)cc3o2)cc1O", "inhibition": "6.25%"},
      {"smiles": "O=S(=O)(Nc1ccc(OC(F)(F)F)cc1)c1cccc2nonc12", "inhibition": "10.2%"},
      {"smiles": "Cc1cc(OCC(=O)N(C)c2c(N)n(Cc3ccccc3)c(=O)[nH]c2=O)c(C(C)C)cc1Cl", "inhibition": "0.25%"},
      {"smiles": "COc1ccc2c(c1)OC(O)(C(F)(F)C(F)F)CC2=O", "note": "(stereo not drawn)", "inhibition": "42% (active)"},
      {"smiles": "CCCN1CC=C2C(C#N)=C(N)C(C#N)(C#N)C(c3cc(OC)ccc3OC)C2C1", "note": "(stereo not drawn)", "inhibition": "3.38%"}
    ]}
  ]
}
